Legend:
Experiment in all cases: log2 ratio of Biotin-Ahx-Ub-VS probe labelling (compound/DMSO); higher = less target engagement, active = hit call of the paper (q ≤ 0.05, log2 ratio ≤ -1)
Conditions in all cases: treatment time: 3 h
[1] = compound: CCC1N(CCc2sccc12)C(=O)CCl
Summary of the method: (§1)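 HEK293T lysate (495 µg per sample, in Tris/CHAPS/IGEPAL buffer with protease inhibitors) was treated in triplicate with compound at 50 or 200 µM or with DMSO for 3 h. It was then treated with Biotin-Ahx-Ub-VS (0.5 µM final) for 1 h. Labelled DUBs were NeutrAvidin-enriched, digested with LysC and trypsin, and run by diaPASEF LC-MS/MS. Median-normalised label-free quantities gave average log2 ratios compound/DMSO by unpaired t-test, using proteins with ≥2 unique peptides.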

[2] = compound: CN1c2ccccc2C(CS1(=O)=O)NC(=O)CCl
Summary of the method: as §1

[3] = compound: Cl.ClCC(=O)N1CCc2ncncc2C1
Summary of the method: as §1

[4] = compound: Cl.Cn1ncc2C(CCCc12)NC(=O)CCl
Summary of the method: as §1

[5] = compound: ClCC(=O)NC1CCOc2ccccc12
Summary of the method: as §1

[6] = compound: ClCC(=O)NC1CCCc2ccccc12
Summary of the method: (§2)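 The values are mean compound-versus-vehicle ratios derived by unpaired t-test. For 3 h, triplicate HEK293T lysate samples (495 µg each) were treated with compound at a series of concentrations or with vehicle, after which Biotin-Ahx-Ub-VS was added to 0.5 µM final for 1 h. Labelled deubiquitinases were enriched with NeutrAvidin, digested with LysC and trypsin, and analysed by diaPASEF LC-MS/MS. Ratios are log2 values from global-median-normalised Spectronaut label-free quantities, using proteins with two or more unique peptides.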

[7] = compound: ClCC(=O)N[C@@H]1CCCc2ccccc12
Summary of the method: as §2

[8] = compound: ClCC(=O)N[C@H]1CCCc2ccccc12
Summary of the method: as §2

[9] = compound: CCC1N(CCc2cc(OC)c(Cl)cc12)C(=O)CCl
Summary of the method: as §1

[10] = compound: CCCC1N(CCc2cc(OC)c(OC)cc12)C(=O)CCl
Summary of the method: as §1

[11] = compound: CN(Cc1cccc(Br)c1)C(=O)CCl
Summary of the method: as §1

[12] = compound: CN(Cc1cccc(OCc2ccccc2C)c1)C(=O)CCl
Summary of the method: as §1

[13] = compound: CN(Cc1ccccc1)C(=O)CCl
Summary of the method: as §1

[14] = compound: COc1ccc(CN(C)C(=O)CCl)cc1
Summary of the method: as §1

[15] = compound: COc1cccc(CN(CCCc2ccccc2)C(=O)CCl)c1
Summary of the method: as §1

[16] = compound: ClCC(=O)N1CCc2cc(Cl)c(Cl)cc2C1
Summary of the method: as §1

[17] = compound: ClCC(=O)N1CCc2nc(ncc2C1)-c1ccccc1
Summary of the method: as §1

[18] = compound: ClCC(=O)N1CCc2nocc2C1
Summary of the method: as §1

[19] = compound: ClCC(=O)N1CCc2scc(Br)c2C1
Summary of the method: as §1

[20] = compound: ClCC(=O)NC(C1CCCC1)c1cccs1
Summary of the method: as §1

Measured: log2 ratio of Biotin-Ahx-Ub-VS probe labelling

BAP1 (UniProt Q92560)
Sequence of UniProt Q92560 (Q92560 whole entry): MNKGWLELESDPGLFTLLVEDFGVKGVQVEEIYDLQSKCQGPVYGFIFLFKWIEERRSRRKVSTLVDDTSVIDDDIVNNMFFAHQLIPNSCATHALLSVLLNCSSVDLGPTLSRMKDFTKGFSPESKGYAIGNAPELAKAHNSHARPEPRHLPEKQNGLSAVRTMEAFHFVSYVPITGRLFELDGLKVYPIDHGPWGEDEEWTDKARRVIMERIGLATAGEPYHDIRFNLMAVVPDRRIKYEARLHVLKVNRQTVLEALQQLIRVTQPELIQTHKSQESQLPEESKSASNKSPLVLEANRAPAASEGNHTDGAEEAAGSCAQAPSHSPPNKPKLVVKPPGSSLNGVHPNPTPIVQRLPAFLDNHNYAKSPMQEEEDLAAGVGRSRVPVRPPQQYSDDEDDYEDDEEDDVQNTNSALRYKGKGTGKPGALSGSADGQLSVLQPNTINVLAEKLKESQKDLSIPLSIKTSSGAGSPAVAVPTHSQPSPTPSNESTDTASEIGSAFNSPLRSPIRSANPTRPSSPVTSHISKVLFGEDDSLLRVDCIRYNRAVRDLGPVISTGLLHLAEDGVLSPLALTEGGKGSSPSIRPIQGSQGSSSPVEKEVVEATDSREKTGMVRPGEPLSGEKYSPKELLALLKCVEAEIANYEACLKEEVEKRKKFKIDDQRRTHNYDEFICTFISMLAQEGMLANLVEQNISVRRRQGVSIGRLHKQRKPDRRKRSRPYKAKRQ
inactive: [1]; compound concentration: 50uM -0.142 | [1]; compound concentration: 200uM -0.347 | [2]; compound concentration: 50uM -0.805 | [3]; compound concentration: 50uM -0.468 | [4]; compound concentration: 50uM -0.38 | [5]; compound concentration: 50uM -0.598 | [6]; compound concentration: 0.78uM -0.121 | [6]; compound concentration: 1.56uM 0.0581 | [6]; compound concentration: 3.13uM -0.0976 | [6]; compound concentration: 6.25uM -0.0118 | [6]; compound concentration: 12.5uM -0.122 | [6]; compound concentration: 25uM -0.306 | [6]; compound concentration: 50uM -0.368 | [6]; compound concentration: 100uM -0.762 | [7]; compound concentration: 0.78uM -0.169 | [7]; compound concentration: 1.56uM -0.0659 | [7]; compound concentration: 3.13uM -0.0706 | [7]; compound concentration: 6.25uM -0.137 | [7]; compound concentration: 12.5uM -0.178 | [7]; compound concentration: 25uM -0.163 | [7]; compound concentration: 50uM -0.418 | [7]; compound concentration: 100uM -0.683 | [8]; compound concentration: 0.78uM -0.119 | [8]; compound concentration: 1.56uM -0.0453 | [8]; compound concentration: 3.13uM -0.0819 | [8]; compound concentration: 6.25uM 0.12 | [8]; compound concentration: 12.5uM -0.18 | [8]; compound concentration: 25uM -0.239 | [8]; compound concentration: 50uM -0.305 | [8]; compound concentration: 100uM -0.756 | [9]; compound concentration: 50uM -0.0732 | [9]; compound concentration: 200uM -0.717 | [10]; compound concentration: 50uM -0.385 | [10]; compound concentration: 200uM -0.766 | [11]; compound concentration: 50uM -0.773 | [13]; compound concentration: 50uM -0.833 | [14]; compound concentration: 50uM -0.731 | [16]; compound concentration: 50uM -0.373 | [17]; compound concentration: 50uM -0.341 | [18]; compound concentration: 50uM -0.448 | [19]; compound concentration: 50uM -0.426 | [20]; compound concentration: 50uM -0.924
active: [2]; compound concentration: 200uM -2.09 | [3]; compound concentration: 200uM -1.04 | [4]; compound concentration: 200uM -1.03 | [5]; compound concentration: 200uM -2.15 | [6]; compound concentration: 200uM -1.34 | [7]; compound concentration: 200uM -1.54 | [8]; compound concentration: 200uM -1.39 | [11]; compound concentration: 200uM -2.12 | [12]; compound concentration: 50uM -1.42 | [12]; compound concentration: 200uM -3.08 | [13]; compound concentration: 200uM -2.17 | [14]; compound concentration: 200uM -1.9 | [15]; compound concentration: 50uM -1.04 | [15]; compound concentration: 200uM -3.18 | [16]; compound concentration: 200uM -1.76 | [17]; compound concentration: 200uM -1.91 | [18]; compound concentration: 200uM -1.16 | [19]; compound concentration: 200uM -1.68 | [20]; compound concentration: 200uM -2.92
